Compound activity (PubChem BioAssay)
HPGD inh: HPGD (human) dehydrogenase inhibition. AID 894. Potency, µM, inactives show at the top dose activity change, negative = inhibition, usual class: inhibitors. P15428. purified HPGD, NADH fluorescence kinetic, PGE2 substrate. 150,000 tested, 4.3% active; further: potency means the concentration at half of the fitted maximal effect
Target sequence (P15428 whole entry, looked up): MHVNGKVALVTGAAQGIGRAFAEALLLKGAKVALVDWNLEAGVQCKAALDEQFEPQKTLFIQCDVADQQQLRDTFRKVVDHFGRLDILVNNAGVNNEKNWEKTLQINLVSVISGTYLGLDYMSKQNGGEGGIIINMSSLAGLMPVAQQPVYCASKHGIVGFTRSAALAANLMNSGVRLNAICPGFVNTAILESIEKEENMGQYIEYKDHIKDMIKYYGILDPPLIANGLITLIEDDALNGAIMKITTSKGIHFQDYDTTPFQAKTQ
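NADH formation kinetics: reaction with 30 uM PGE2 and 1 mM NAD+ (final), 20 nM enzyme, Tris-HCl pH 8 with Tween 20, after 15 min compound preincubation at room temperature. Fluorescence change, last versus first of five reads.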
PNC inhibitor: inhibitors of perinucleolar compartment assembly; AID 2417; activity change (PNC), negative = inhibition, % at 10 µM; 140,000 tested, 3.1% active; PC3M PTB-GFP, PNC prevalence imaging, 16 h; stronger effect = lower value;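 active means readout at or below -70, meaning at least 70% loss of cells showing the perinucleolar compartment, a nuclear body marking cancer cells; inconclusive means readout between -30 and a set limit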;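 further: plate controls were DMSO wells for no effect and camptothecin positive control wells for full effect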
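Read-out is percentage of cells bearing a perinucleolar compartment, from automated 20x imaging of fixed, Hoechst-stained PC3M PTB-GFP cells. Cells were seeded 4 h, then exposed 16 h to compound (23 nl of library stock) in duplicate plates.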
IMPase cell inh: IMPase inhibition in cells; P97697; CHO-M1 cells, IP1 accumulation, HTRF TR-FRET ratio; inhibition (IP1 accumulation), % at 46.1 µM; 120,000 tested, under 10 active; active means well fitted curve in the direction sought with a large enough effect in the signal ratio, not every such curve was filed as active; inconclusive means small, poorly fitted or top-dose-only effect, or a change in a side signal; inactive means no such curve, though single readings can be large or run the other way; the % refers to the signal ratio;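 further: cells stimulated with carbachol in lithium chloride buffer; plate controls were DMSO basal wells for no effect and reference inhibitor wells for full effect; higher means more IMPase inhibition seen as more IP1 and lower FRET ratio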
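Carbachol-driven Gq signalling in CHO-M1 cells (2000/well) generates IP1. Compounds that block IMPase raise IP1 and so reduce the FRET signal from Eu-anti-IP1 and d2-IP1 after a 10 min room-temperature lysis.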
ALDH1A1 inh: blocks purified human ALDH1A1 activity. P00352. Purified ALDH1A1, NADH fluorescence, propionaldehyde substrate. Potency, µM (highest dose often 75.3 µM), inactives show top-dose activity, negative = inhibition, actives largely listed as inhibitors. 220,000 tested, 7.3% active. AID 1030;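 further: potency means the concentration at half of the fitted maximal effect; plate controls were no enzyme wells and a reference inhibitor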
Target sequence (P00352 whole entry, looked up): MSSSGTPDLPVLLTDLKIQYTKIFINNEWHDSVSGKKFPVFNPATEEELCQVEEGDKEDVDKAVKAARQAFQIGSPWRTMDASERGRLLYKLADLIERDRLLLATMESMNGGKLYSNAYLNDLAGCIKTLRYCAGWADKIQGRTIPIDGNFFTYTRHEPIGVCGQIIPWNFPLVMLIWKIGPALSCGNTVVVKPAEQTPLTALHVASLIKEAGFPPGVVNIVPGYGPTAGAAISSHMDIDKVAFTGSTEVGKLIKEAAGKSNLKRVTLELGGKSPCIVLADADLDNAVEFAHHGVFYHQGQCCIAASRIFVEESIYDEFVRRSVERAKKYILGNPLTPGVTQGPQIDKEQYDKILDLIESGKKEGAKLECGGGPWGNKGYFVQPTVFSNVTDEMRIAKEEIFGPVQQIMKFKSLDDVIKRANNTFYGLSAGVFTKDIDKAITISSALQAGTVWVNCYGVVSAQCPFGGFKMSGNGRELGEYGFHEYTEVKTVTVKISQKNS
LMNA splice mod: changes lamin A minigene splicing in HeLa cells | HeLa LMNA splicing GFP/RFP minigene ratio, 48 h | Potency, µM (doses to about 46.1 µM), for inactives: top-dose ratio change, negative = inhibition, usual class: inhibitors | 200,000 tested, 0.01% active; active means well fitted inhibition curve with a large enough effect in the signal ratio, with a control signal flat, not every such curve was filed as active; inconclusive means small, poorly fitted or top-dose-only effect, or effect the other way, or a change in a side signal; the % refers to the signal ratio; further: potency means the concentration at half of the fitted maximal effect
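S3 HeLa stable clones carrying a lamin A-EGFP splicing minigene plus DsRed2 were seeded at 600 cells/well in Opti-MEM with 2% FBS, pin-dosed and incubated 48 h at 37°C. Acumen cytometry (488 nm) gave the GFP/RFP total-intensity ratio.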
KinaseGlo FLuc: Kinase-Glo luciferase inhibition (counter-screen); Q27757; Kinase-Glo luciferase, ATP luminescence, 8 min; Potency, µM (highest dose often 38.3 µM), for inactives: top-dose activity change, negative = inhibition, actives largely listed as inhibitors; 200,000 tested, 0.28% active; AID 1379; active means well fitted inhibition curve with a large enough effect; inconclusive means small, poorly fitted or top-dose-only effect; further: potency means the concentration at half of the fitted maximal effect; nearly all actives have a fitted effect of over 60% in size
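Light output from Kinase-Glo luciferase with luciferin and 10 uM ATP in 50 mM imidazole pH 7.2, KCl, MgCl2, Tween 20, BSA; compound pin-delivered, 8-min ambient incubation, then luminescence read.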
* hit, by the source's call; ? = inconclusive; / = no result given; [ ] = dose if it differs, or a comment. Most compounds without a hit are left out; they make up all but 10% or so of the library. Unless noted, the call rests on the fitted dose curve; in most records, active means well fitted inhibition curve with a large enough effect (not every such curve was filed as active); inconclusive means small, poorly fitted or top-dose-only effect, or another doubt; inactive means no such curve, though single readings can be large or run the other way. Unless noted, on the % scale 0 is the no-effect control and ±100 the full control effect.

SMILES	HPGD inh	PNC inhibitor	IMPase cell inh	ALDH1A1 inh	LMNA splice mod	KinaseGlo FLuc
CC1(C)OC[C@@H]2O[C@H](n3cnc4c(N)nc(Cl)nc43)[C@@H](OS(C)(=O)=O)[C@@H]2O1	-2%	/	/	-9%[13.5 µM]	/	-1%[7.66 µM]
CCOC(=O)N(CC)OC(=O)Nc1ccc(Cl)cc1	-8%	-8	5	4.5µM*	-1%	16%
CCOc1ccc(-c2nc(CSc3nnc(N)s3)cs2)cc1OC	-14%	-101*	1	-11%	-21%	-3%
COc1ccc(CNC(=O)CN(c2cc(C(F)(F)F)ccc2Cl)S(C)(=O)=O)cc1	/	/	15	/	/	/
O=C(Nc1nccs1)c1ccc(-c2ccc(F)cc2)o1	/	/	/	22µM*	/	-5%
CCOC(=O)Cn1c(N2CCCCCC2)nc2c1c(=O)[nH]c(=O)n2C	-14%	-19	1	?	-6%	0%
CSc1ccc(S(=O)(=O)Nc2ccc(OCC(=O)N3CCOCC3)cc2)cc1	/	/	/	13µM*	16%[46 µM]	1%
CN1CCN(C(=O)c2ccc3c(=O)n(Cc4ccco4)c(=S)[nH]c3c2)CC1	-13%	39	-2	?	8%	1%
CN1CC(=O)N(CC(=O)Nc2cc(Cl)cc(Cl)c2)C1=O	/	/	/	10µM*	?	-1%
Clc1ccccc1-c1nnc(-c2ccccc2CNc2ccc(Br)cc2)o1	/	/	5	/	/	/
O=C1C(=O)N(CNc2ccccn2)c2ccccc21	-17%	18	4	3.2µM*	5%	-2%
c1ccc(-c2nnc3n2CCCC3)cc1	14µM*	?	-10	2%	3%	-5%
Cc1ccc(-n2c(C)cc(/C=c3/sc4nc5ccccc5n4c3=O)c2C)cc1	-15%	26	-1	?	4%	-5%
O=C1C(C=Nc2ccc(F)cc2)=C(O)c2ccccc21	/	/	/	4%	6%[46 µM]	?
COc1cccc(Cn2c(=O)c(C)nc3cnc(OCc4ccccc4)nc32)c1	-22%	/	/	?	/	-2%
Cc1nc2sccn2c(=O)c1CCN1CCC(=C(c2ccc(F)cc2)c2ccc(F)cc2)CC1	-25%	-115*	17	-6%	?	0%
Cc1cc(NC(=O)c2cc(-c3ccccc3)on2)no1	-16%	10	-1	1%	-2%	-5%
CCOc1ccc(NC(=O)CN2C(=O)c3ccccc3Sc3ccc(C(=O)OC)cc32)cc1	/	/	/	/	20%[46 µM]	/
O=c1cc(CO)oc(C(Nc2ccccn2)c2ccccc2Cl)c1O (stereo not given)	/	/	/	5µM*	/	3%
C1CCN2CC3CC(CN4CCCC[C@@H]34)C2C1 (stereo not given in full)	-10%	/	4	2%	/	-3%
Cc1cccc(S(=O)(=O)c2cn(C)c3cc(N4CCN(c5ccc(F)cc5)CC4)c(F)cc3c2=O)c1	/	/	/	/	-11%[46 µM]	/
Cc1ccc(SCCC(=O)N2CCC(C)CC2)cc1	7.9µM*	22	0	?	?	-3%
Cc1nn2c(=O)cc(COC(=O)c3ccc(NC(=O)C4CCCCC4)cc3)nc2s1	/	/	/	/	11%[46 µM]	/
CCCC(=O)Nc1sc(C)c(-c2ccc(OC)cc2)c1C#N	-9%	35	-8	3%	-2%	0%
Cc1ccc2[nH]c(=O)c(CN(CC3CCCO3)C(=S)NCc3ccco3)cc2c1 (stereo not given)	-8%	-3	/	?	-6%	-1%
SMILES	HPGD inh	PNC inhibitor	IMPase cell inh	ALDH1A1 inh	LMNA splice mod	KinaseGlo FLuc
COc1ccc(CN2C(=O)NC3(CCOc4ccccc43)C2=O)cc1F (stereo not given)	-4%	-80*	6	-14%	-19%	4%
CC(N1CCOC1=O)S(=O)(=O)c1ccccc1 (stereo not given)	-12%	-110*	0	-15%	-6%	-1%
Cn1c(CCN2CCCCC2)nc2cc(NS(=O)(=O)c3ccc(Cl)cc3)ccc21	-8%	-93*	10	?	?	-1%
CCOc1ccccc1NC(=O)C1=C(C)NC(=S)NC1c1cccs1 (stereo not given)	-14%	-27	/	0.63µM*	?	0%
Cc1onc(-c2c(F)cccc2Cl)c1C(=O)OCn1nnc2ccccc2c1=O	13µM*	67	13	-3%	?	1%
COCC(=O)N1CCC[C@@]2(CCN(Cc3cc(C(F)(F)F)cc(C(F)(F)F)c3)C2)C1	-5%	/	/	-10%	/	-2%
O=C(c1ccco1)N1CCN(c2nc3ccsc3c(=O)s2)CC1	?	-10	-4	13µM*	-2%	4%
Cc1oc(C)c2c(=O)ccc3c(c12)OC(N)=C(C#N)C3c1ccc(F)cc1 (stereo not given)	25µM*	?	-11	14µM*	?	-4%
Cc1ccc(/C=C2/SC(=O)NC2=S)o1	/	/	/	14µM*	/	-2%
COc1ccc(-c2ccc(/C=N/N3C(=O)C4C5C=CC(C6CC56)C4C3=O)o2)c([N+](=O)[O-])c1 (stereo not given)	25µM*	74	/	10µM*	-20%	-4%
Cc1ccc(C(=O)N[C@H](C(=O)OCc2cc(=O)oc3cc(C)ccc23)C(C)C)cc1	-11%	22	-3	3%	-6%	0%
CN(C)c1ccc(SC#N)cc1	/	/	/	13µM*	/	/
COc1ccc2c(Cl)c(C(=O)N/N=C3\CCCC(=O)C3)sc2c1	/	/	/	4.5µM*	/	-2%
CCOC(=O)C1CCN(c2cc(C)nc3c(-c4ccccc4OC)c(C)nn23)CC1	/	/	/	/	-2%[46 µM]	/
COc1ccc(OCC(=O)N2CCN(C(=O)COc3ccc(Br)cc3)CC2)cc1	-5%	-13	1	-7%	-15%	6%
Nc1c(S(=O)(=O)O)cc(Nc2ccc(Nc3nc(Cl)nc(Nc4ccc(S(=O)(=O)O)cc4)n3)c(S(=O)(=O)O)c2)c2c1C(=O)c1ccccc1C2=O	16µM*	/	?	-10%	?	?
NCCC(O)C(=O)NC1C[C@@H](N)[C@H](O[C@@H]2OC(CN)C(O)C(O)C2O)C(O)[C@H]1O[C@H]1OC(CO)C(O)C(N)C1O (stereo not given in full)	-8%	/	/	5%	/	-9%
CCOc1ccc(-n2c(C)c(C(C)=O)c(C(C)=O)c2C)cc1	-10%	?	14[0.0738 µM]	22µM*	-12%	-1%
CCOC(=O)CSc1nc2c(c(=O)[nH]c(=O)n2C)n1CCCc1ccccc1	-12%	-108*	10	-5%	2%	10%
CCCSCCCNC(=O)Cn1c(-c2cccs2)cc2ccccc21	/	/	/	/	5%[46 µM]	/
Cc1cc(Cl)ccc1OCCCC(=O)NCC1CCCO1 (stereo not given)	11µM*	?	-6	10%	6%	-3%
Cc1c(-c2ccccc2)sc(N)c1C(=O)N1CCOCC1	8.9µM*	?	7	13µM*	11%	0%
